D1 agonist = activates the human D1 dopamine receptor. 360,000 tested, 1% active. P21728. activation, % at 2 µM. HEK293 T-REx D1 cells, calcium flux, agonist mode; note: 0% is about no effect
Target sequence (P21728 whole entry, looked up): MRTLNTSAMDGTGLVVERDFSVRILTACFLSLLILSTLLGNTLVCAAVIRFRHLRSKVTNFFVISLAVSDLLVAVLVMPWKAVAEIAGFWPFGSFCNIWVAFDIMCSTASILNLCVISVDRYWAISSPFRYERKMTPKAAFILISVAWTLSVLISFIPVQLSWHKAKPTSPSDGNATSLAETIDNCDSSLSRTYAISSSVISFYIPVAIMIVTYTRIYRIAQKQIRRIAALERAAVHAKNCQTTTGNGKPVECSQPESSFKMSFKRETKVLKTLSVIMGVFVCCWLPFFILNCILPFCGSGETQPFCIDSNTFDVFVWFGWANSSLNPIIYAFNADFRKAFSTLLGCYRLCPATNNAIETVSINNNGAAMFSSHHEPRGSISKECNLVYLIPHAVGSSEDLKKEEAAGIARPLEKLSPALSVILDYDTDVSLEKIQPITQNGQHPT
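Inducible HEK293 T-REx D1 cells, force-coupled to calcium signalling, were plated at 4000 cells/well with tetracycline and held overnight at 30 C. After no-wash calcium dye loading, compound-evoked calcium rise over 180 s flagged agonists.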
TRHR enhancer = allosteric enhancers of human TRH receptor | P34981 | TRHR cells, fluo-8 calcium fluorescence, EC20 TRH enhancement | enhancement, % at 2 µM | 360,000 tested, 0.66% active; in the data active = enhancement above about 30%; note: 0% is about no effect
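TRHR-expressing cells loaded with fluo-8 calcium dye were read kinetically (ex 480/em 530) during compound addition, then stimulated with an EC20 of TRH (10 nM final). Enhancement of the Gq-mediated intracellular calcium response was scored.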
TRHR agonist = activates the human TRH receptor | 360,000 tested, 0.18% active | activation, % at 2 µM | AID 493084 | TRHR cells, calcium flux fluo-8, FDSS agonist mode | P34981; note: 0% is about no effect
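TRHR-expressing cells loaded with fluo-8 calcium dye; 23 nL library compound pin-transferred, kinetic FDSS fluorescence (Ex 480/Em 530) recorded about 180 s for agonist-induced calcium release, before a 10 nM TRH EC20 addition for potentiator mode.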
D1 potentiator = enhances dopamine response at the human D1 receptor; HEK293 TREx D1 cells, calcium flux, dopamine EC20 potentiation; potentiation, % at 10 µM; P21728; 360,000 tested, 0.036% active; AID 504651; in the data active = potentiation above about 30%; note: 0% is about no effect
D1 antag = human D1 dopamine receptor antagonism; activity change, negative = inhibition, % at 10 µM; HEK293 TREx D1 cells, calcium flux, dopamine EC80; hits give low values; 360,000 tested, 3.2% active; in the data active = activity change below about -30%; note: % is set by controls: 0 for no effect and ±100 for the full control effect
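Antagonism measured as reduced calcium response to an EC80 dopamine addition following 180 s compound pre-read; cells were inducible HEK293 Trex D1 plated overnight at 30 C, read kinetically at 1 cycle/sec.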
* hit, by the source's call; ! = a repeat was not active. Rows were chosen to be rich in hits. Some 4.6% of all compounds tested hit in one or more screens of this group. Cut-off read from the data, not from the text of the source, unless noted: active = activation above about 30%; inactive = the rest.

SMILES | D1 agonist | TRHR enhancer | TRHR agonist | D1 potentiator | D1 antag
CCc1cccc(C)c1NC(=O)CSc1nc2ccccc2nc1Cc1ccccc1 | 2.2 | 2.8 | 0.1 | -0.3 | 5.3
Cc1ccc(S(=O)(=O)NCCC(=O)O)cc1 | 2.0 | -0.5 | -0.2 | -2.1 | 0.5
COCCNC(=S)N(CCc1c(C)[nH]c2ccc(Cl)cc12)Cc1cccnc1 | 9.1 | -11.5 | 1.6 | -4.3 | 5.6
Cc1ccc(CSCCNS(=O)(=O)c2ccc(C)cc2)cc1 | 7.2 | 5.8 | 0.7 | -5.5 | -40.1*
CC(C)NC(=NCc1ccc(Cl)cc1Cl)Nc1ccccc1 | 45.6* | -1.8 | 14.6 | -4.7 | -12.1
CCC(OC(=O)c1ccco1)C(=O)NCc1ccc(C)cc1 (stereo unspecified) | -0.6 | -22.5 | -0.2 | -10.5 | -76.8*
Cc1ccc(C(=O)Nc2cccc(C(=O)NCc3ccccc3)c2)cc1 | 2.2 | -6.9 | -0.9 | -11.7 | -10.1
Cc1ccc(C2=NC(c3ccccc3)=Nc3ccc(Cl)cc3N2)cc1 | -0.1 | 2.9 | 0.8 | -1.3 | -10.4
CCC(NC(=S)NCc1ccc(F)cc1)c1ccc(C)cc1 (stereo unspecified) | 59.8* | -2.4 | 3.8 | -1.1 | -2.7
COc1ccc(N(Cc2cccs2)C(=O)c2ccc(C(C)(C)C)cc2)cc1 | 14.2 | -0.5 | 1.6 | -0.8 | 2.2
O=C(c1ccc(Cl)cc1)C1CCCN(Cc2cccn2-c2cccnc2)C1 (stereo unspecified) | 0.0 | 32.8* | 0.5 | -6.0 | 6.1
COc1ccc(Br)cc1CNC(=O)CSc1cc(=O)n(C)c2ccccc12 | -1.6 | -0.9 | -0.3 | 3.2 | -1.1
COc1ccc(Br)cc1C1NC(c2ccc3c(c2)OCO3)=CC(c2cc(Cl)ccc2O)N1 (stereo unspecified) | 25.0 | -4.9 | 3.6 | 3.9 | -14.9
COC(=O)CC1Oc2ccc(C)cc2-n2cc(-c3ccc(F)cc3)nc21 (stereo unspecified) | 2.2 | -6.3 | -1.4 | -2.5 | 6.9
CCSc1ncc(Cl)c(C(=O)Nc2ccccc2)n1 | 3.5 | 36.4* | -1.2 | -16.2 | -14.5
O=C(O)c1cc(N/N=C/c2ccncc2)ccc1Cl | 1.4 | 0.6 | 0.5 | -1.9 | -0.3
CCOc1ccccc1N(C)C(=O)Cn1cnc2onc(-c3ccc(F)cc3)c2c1=O | 2.7 | -6.7 | 0.6 | 2.4 | -30.6*
CCOc1ccc(C(=O)c2cn(CC(=O)Nc3ccc(F)cc3)c3cc4c(cc3c2=O)OCCO4)cc1 | 7.5 | -2.2 | -1.3 | 0.8 | -8.9
Cc1ccc(CC(=O)Nc2ccc(F)c([N+](=O)[O-])c2)cc1 | 8.8 | -4.4 | -0.7 | -8.9 | -43.4*
CCc1cccc(OCCCN2C(=O)NC(C)(C)C2=O)c1 | 3.0 | -10.5 | 1.5 | -4.0 | -4.9
CCOC(=O)c1c(NC(=O)/C=C/c2ccc(C)cc2)sc(C(C)=O)c1C | -0.7 | -1.8 | -0.6 | -3.5 | -32.0*
CCOc1ccc(S(=O)(=O)Nc2cccc(N(C)S(C)(=O)=O)c2)cc1 | 22.7 | -0.9 | -0.3 | -6.2 | -39.4*
Cc1nc(C/C(=N\N)c2ccc(O)cc2O)cs1 | 3.5 | -1.7 | 1.1 | -2.8 | -31.6*
CCc1cccc(NC(=O)CSc2n[nH]c(-c3ccccc3Cl)n2)c1 | 4.5 | 3.3 | 0.1 | -1.4 | -10.0
CC(C)OCCCn1c(SCc2ccccc2Cl)nc2c(sc3ccccc32)c1=O | 1.7 | 0.9 | 0.0 | -2.7 | 18.0
SMILES | D1 agonist | TRHR enhancer | TRHR agonist | D1 potentiator | D1 antag
N#C/C(=C\c1ccc(-c2ccc(F)cc2)o1)C(=O)Nc1nc(-c2cccs2)cs1 | 14.1 | 15.0 | 0.5 | -3.5 | 13.0
COc1ccc(C(CNC(=O)c2cccc(S(=O)(=O)Nc3ccccc3OC)c2)N2CCCC2)cc1 (stereo unspecified) | 7.0 | 15.5 | 0.3 | -2.3 | -4.4
COC(=O)/C=C/c1cnc[nH]1 | 2.0 | -0.6 | 0.7 | 8.4 | -30.9*
COc1ccc(C)cc1NC(=O)C(OC(=O)c1cnccn1)c1ccccc1 (stereo unspecified) | 1.1 | 4.5 | 0.1 | -4.2 | 7.5
CCOC(=O)C1CCCN(C(=O)c2ccc3c(c2)sc2nc(-c4cccc(OC)c4)cn23)C1 (stereo unspecified) | 0.8 | 13.7 | 0.5 | 0.2 | -3.5
N#CC(C#N)=C1C=CC=CN1/C(=C\c1ccccc1Cl)C(=O)c1ccccc1 | 2.7 | -10.7 | 1.7 | -12.6 | -50.5*

Screening data deposited in PubChem BioAssay by National Center for Advancing Translational Sciences (NCATS).
